# Screening results from PubChem BioAssay.
# LGR2 antag – Drosophila LGR2 receptor signaling inhibition; HEK293 LGR2, CRE-luciferase, bursicon-stimulated, 4 h; inhibition, % at 9.99 µM; 380,000 compounds, 0.35% hits; AID 720647;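 active = drop in luminescence signal, shown as inhibition above about 50% in the replicate tests, limit read from the data, passing the limit was not always enough; inconclusive = probably only some replicates passing the limit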;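 also: agonist challenge used bursicon conditioned medium at about half maximal strength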
# PAX8 reporter – lowers PAX8-driven luciferase in RMG-I cells. 360,000 compounds, 1.2% hits. inhibition, % at 12.6 µM. RMG-I TPO-luciferase reporter, SteadyGlo, 24 h. AID 652154;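 active = mean replicate inhibition at least 60% with every replicate also reaching 60%; inconclusive = only one of the two criteria is met; inactive = mean below 60% and not all replicates reaching 60%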;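 also: luciferase light reporting Pax8 driven TPO promoter activity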
# TWEAK-Fn14 inh – blocks TWEAK-Fn14 interaction in a reporter cell assay. TWEAK-stimulated Fn14 reporter cells, luciferase luminescence, 8 h. AID 1159606. 360,000 compounds, 2% hits. inhibition, % at 10 µM; in the data active = inhibition above about 50%
# EBV LMP1 NFkB – reduces LMP1-driven NF-kappaB luciferase signal; inhibition, % at 12.5 µM; LMP1-induced NF-kappaB luciferase reporter cells, luminescence; 350,000 compounds, 0.69% hits; AID 504558; in the data active = inhibition above about 41%; inconclusive = no clear call, values can overlap the other calls
# EWS-Fli block – EWS/Fli transcriptional activity inhibition. A673 NR0B1-luciferase reporter, viability-normalised. inhibition, % at 12.6 µM. 350,000 compounds, 0.67% hits. AID 651661;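 active = mean inhibition of at least 50% after viability correction, with every replicate also passing that limit; inconclusive = mean reaches 50% but only one of two replicates passes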;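 also: firefly luciferase signal divided by Alamar Blue viability fluorescence both relative to DMSO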
# TROY NFkB inh – TROY signaling inhibition; AID 1347056; inhibition, % at 10 µM; 360,000 compounds, 0.98% hits; Q293 LMP1-TROYcd NF-kB luciferase reporter, 4 h;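 active = compounds whose plate-normalised and pattern-corrected inhibition of the luciferase reporter signal at the single screening dose is 50% or more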
# Numbers stand for hits; . = inactive; ? = inconclusive; / = not tested or not shown; ! = not active in a repeat. A selection: hits, their analogues and other compounds. The true share with any hit is near 3.1%.
SMILES,LGR2 antag,PAX8 reporter,TWEAK-Fn14 inh,EBV LMP1 NFkB,EWS-Fli block,TROY NFkB inh
C[C@H]1CCCCO[C@H](CN(C)S(=O)(=O)c2cccs2)[C@@H](C)CN([C@@H](C)CO)C(=O)c2cc(NC(=O)Nc3ccc(F)cc3)ccc2O1,.,.,/,/,.,/
C=CCOc1ccccc1CNc1ccc2c(c1)OCCO2,/,/,91,.,/,85
S=c1sc2c(N3CCN(Cc4ccccc4)CC3)ncnc2n1-c1ccccc1,/,/,58,.,/,56
COc1cccc(/C=N/NC(=O)c2c(C)nc3ccc(Br)cn23)c1O,/,/,.,63,/,.
Cc1noc(C)c1NC(=O)N(C)C[C@@H]1Oc2ccc(NS(C)(=O)=O)cc2C(=O)N([C@H](C)CO)C[C@H]1C,.,/,/,/,.,/
Cc1ccc(C(=O)c2ccccc2C(=O)OCC(=O)NCCc2ccc(Cl)cc2Cl)cc1,.,.,.,.,/,.
Cc1nc(Nc2ccc(C(=O)O)cc2)sc1-c1ccccc1,/,.,93,.,?,56
Cc1cc(/C=N/n2cnnc2)c(C)n1-c1ccc(OCc2ccc(Cl)cc2)cc1,.,/,63.1,.,/,.
Cc1ccc(C(=O)OCC(=O)c2cc(C)n(CC3CCCO3)c2C)cc1 (stereo unspecified),.,.,64,.,.,72
CO[C@H]1CN(C)C(=O)c2ccc(NS(=O)(=O)c3cn(C)cn3)cc2OC[C@H](C)N(C)C[C@@H]1C,.,.,/,/,/,/
C[C@H](CO)N1C[C@H](C)[C@H](CN(C)S(=O)(=O)c2ccc(F)cc2)OCc2cnnn2CCCC1=O,.,.,102,.,.,.
Cc1cccnc1C(NC(=O)C1CCN(Cc2ccc(Oc3ccccc3)cc2)CC1)c1ccccc1 (stereo unspecified),/,/,.,/,/,.
Cc1ccc(S(=O)(=O)Nc2ccc3c(c2)CC(=O)N([C@H](C)CO)C[C@H](C)[C@H](CN(C)S(=O)(=O)c2cccs2)O3)cc1,.,.,/,/,.,/
Cc1ccc2nc(-c3cccc(S(=O)(=O)N4CCCC4)c3)cn2c1,.,.,.,.,/,.
CCOC(=O)c1cnc(-n2nc(C)cc2C)nc1Nc1ccc(O)cc1,.,.,.,55.9,.,50.8
Cc1ccc2oc(C(Cl)(Cl)Cl)cc(=O)c2c1,.,/,64,.,.,.
Cc1ccc(CCNC(=O)CCc2nc3ccccc3[nH]2)cc1,.,.,.,57,.,.
COc1cc2c(cc1NC(=O)COc1ccccc1OC)oc1ccccc12,.,/,.,.,/,.
C[C@@H]1CN([C@@H](C)CO)C(=O)c2cccc(NC(=O)c3nc4ccccc4s3)c2O[C@@H]1CN(C)S(=O)(=O)c1cccs1,.,/,/,/,.,/
CO[C@@H]1CN(C)C(=O)c2cc(NC(=O)c3ccc(-c4ccccc4)cc3)ccc2OC[C@@H](C)NC[C@@H]1C,.,.,/,/,75,/
COc1ccc(S(=O)(=O)N2CCOCC2)cc1NC(=O)c1ccc(Cl)cc1,.,.,.,.,.,.
COc1cc(CNCCN2CCOCC2)ccc1OCc1ccc(Cl)cc1,/,/,.,.,/,.
Cc1cc(C)n2c(Nc3ccc4c(c3)OCCO4)c(-c3ccc(C)o3)nc2n1,.,.,.,.,.,.
CC(C)N1CCc2c(sc(NC(=O)c3ccc([N+](=O)[O-])o3)c2C(N)=O)C1,.,96,.,.,.,.
CCCC#Cc1cnc2c(c1)C(=O)N([C@@H](C)CO)C[C@H](C)[C@@H](CN(C)C(=O)Nc1ccccc1OC)O2,.,/,/,/,.,/
SMILES,LGR2 antag,PAX8 reporter,TWEAK-Fn14 inh,EBV LMP1 NFkB,EWS-Fli block,TROY NFkB inh
C[C@@H]1CN([C@H](C)CO)C(=O)c2cccc(NC(=O)Nc3ccccc3)c2O[C@H]1CN(C)C(=O)Nc1ccc(F)cc1,.,.,/,/,.,/
COc1ccc(S(=O)(=O)Nc2ccc3c(c2)C(=O)N([C@H](C)CO)C[C@@H](C)[C@H](CN(C)S(=O)(=O)c2ccc(C)cc2)OCCCC[C@@H](C)O3)cc1,.,67,/,/,.,/
COc1ccc2cc(-c3cc(C(=O)OCC(=O)Nc4c(C)n(C)n(-c5ccccc5)c4=O)c4ccccc4n3)ccc2c1,?,.,60,58,/,.
C[C@H](CO)N1C[C@H](C)[C@@H](CN(C)C(=O)C2CCCCC2)OCCCC[C@H](C)Oc2ccc(NC(=O)CCCN(C)C)cc2C1=O,.,.,/,/,.,/
CCCCCCCCNC(=O)c1cnccn1,.,98,.,.,.,.
CCCC(=O)N1C[C@@H]2[C@H](c3ccccc31)[C@@H](CO)N2C(=O)CC1CC1,.,.,/,/,.,/
CCNC(=O)C[C@@H]1CC[C@@H]2[C@H](COc3ccc(NC(=O)Nc4ccccc4OC)cc3C(=O)N2C)O1,.,.,/,/,.,/
O=C(CCN1CCC(c2ccccc2)C1)c1ccc2c(c1)OCCO2 (stereo unspecified),.,76,.,82,.,.
O=C(c1cc(C2CC2)nc2ccccc12)N1N=C(C(F)F)CC1(O)C(F)F (stereo unspecified),/,.,81,.,/,.
O=C(Nc1nc(-c2ccccc2)cs1)C1CCCN(S(=O)(=O)c2ccccc2)C1 (stereo unspecified),.,/,88,.,/,.
C[C@H](O)C#Cc1cnc2c(c1)C(=O)N([C@H](C)CO)C[C@H](C)[C@H](CN(C)Cc1ccc(-c3ccccc3)cc1)O2,.,87,/,/,.,/
COc1ccccc1NC(=O)N(C)C[C@@H]1OCc2ccccc2-c2c(n(C)c3ccccc23)C(=O)N([C@@H](C)CO)C[C@H]1C,.,/,/,/,.,/
O=C(NNc1c2ccccc2nc2ccccc12)c1ccccc1O,.,.,.,.,.,54
CCOc1ccccc1/C=C(/NC(=O)c1ccccc1)C(=O)N(CC)CC,.,.,58,.,.,50
O=C(OCc1cnc(Cl)s1)c1ccccc1Cl,/,/,.,.,/,.
CC(C)(C)C1CCC(OC(=O)c2ccncc2)CC1 (stereo unspecified),/,/,.,.,/,.
COc1ccc2c3c([nH]c2c1)[C@@H](CO)N(C(=O)Nc1cccc(F)c1)CC31CCN(S(=O)(=O)c2cccc(C)c2)CC1,.,95.9,/,/,.,/
COc1cc(NC(=O)c2ccc(N)nc2)cc(C(=O)Nc2cccc(C(F)(F)F)c2)c1,.,.,.,.,.,.
O=C(Nc1ccc(F)cc1)Nc1ccc(N2CCCC2)c(S(=O)(=O)Nc2ccccc2Cl)c1,/,88.1,75.5,.,.,.
CC(C)NC(=O)Nc1ccc2c(c1)CC(=O)N([C@@H](C)CO)C[C@H](C)[C@H](CN(C)Cc1ccccc1)O2,.,.,/,/,.,/
Clc1ccccc1CN(Cc1ccccc1)c1ncnc2nc[nH]c12,/,/,.,.,/,.
Cc1ccc(C(=O)NCCc2ccncc2)cc1,/,/,.,.,/,.
COc1cccc(CN(C)CC(=O)Nc2cccc(C(F)(F)F)c2)c1OC,.,.,74,.,.,.
COCc1cc(=O)[nH]c(SCCS(=O)(=O)c2ccc(Cl)cc2Cl)n1,.,.,55,.,.,.
COc1ncnc2c1NC(=O)CS2,.,/,.,82,/,.
CC(C)NC(=O)N1[C@@H](CO)[C@@H](c2ccccc2)C12CN(Cc1ccc(F)cc1)C2,.,/,/,/,.,/
CCCN(CCC)c1ncnc2nc[nH]c12,.,.,63,48,.,50
Cn1cnc([N+](=O)[O-])c1S(=O)(=O)Oc1ccc(Cl)cc1,.,110,.,.,64,.
